Key:
Experiment in all cases: DAPPL (digital affinity profiling via proximity ligation, sequencing); 10 mM Tris-HCl pH 7.5, 50 mM NaCl, 1 mM DTT, 4% glycerol, room temperature, 30 min; GST-TFs on glutathione beads, 16-mer random dsDNA library, 0.1% formaldehyde crosslink after washing; high values mean tight binding
[1] = molecular target: T1, ELK1 (Homo sapiens, UniProt P19419 1-428); details: protein: recombinant; tags: N-terminal GST; dsDNA, one strand shown
T1 sequence: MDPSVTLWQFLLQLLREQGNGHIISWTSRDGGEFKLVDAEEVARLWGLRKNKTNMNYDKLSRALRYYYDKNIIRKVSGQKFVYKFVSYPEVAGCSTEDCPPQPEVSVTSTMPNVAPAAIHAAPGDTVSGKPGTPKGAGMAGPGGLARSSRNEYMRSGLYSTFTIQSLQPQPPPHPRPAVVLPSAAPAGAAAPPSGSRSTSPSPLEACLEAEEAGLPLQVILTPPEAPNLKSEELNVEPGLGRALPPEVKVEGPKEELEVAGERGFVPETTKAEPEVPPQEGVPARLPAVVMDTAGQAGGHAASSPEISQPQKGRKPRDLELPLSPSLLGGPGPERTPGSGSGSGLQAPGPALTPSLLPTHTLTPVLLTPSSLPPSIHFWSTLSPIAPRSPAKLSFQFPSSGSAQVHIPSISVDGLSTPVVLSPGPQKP
In short: (§1)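 Yeast served to express human transcription factors as GST fusions, which were then captured on glutathione beads and labelled with DNA barcodes. Pooled with a tag-only sample, they were incubated with 200 nmole of a 16-mer random double-stranded DNA library for 30 min at room temperature in Tris/NaCl/DTT/glycerol buffer, washed, crosslinked with 0.1% formaldehyde, ligated by proximity, amplified by PCR and sequenced. Dividing each hexamer's read frequency for a factor by its frequency for the tag-only sample gives the binding signal.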

[2] = molecular target: ELF1 (Homo sapiens, UniProt P32519 1-619); details: protein: recombinant; tags: N-terminal GST; dsDNA, one strand shown
Sequence of ELF1 (P32519 whole entry): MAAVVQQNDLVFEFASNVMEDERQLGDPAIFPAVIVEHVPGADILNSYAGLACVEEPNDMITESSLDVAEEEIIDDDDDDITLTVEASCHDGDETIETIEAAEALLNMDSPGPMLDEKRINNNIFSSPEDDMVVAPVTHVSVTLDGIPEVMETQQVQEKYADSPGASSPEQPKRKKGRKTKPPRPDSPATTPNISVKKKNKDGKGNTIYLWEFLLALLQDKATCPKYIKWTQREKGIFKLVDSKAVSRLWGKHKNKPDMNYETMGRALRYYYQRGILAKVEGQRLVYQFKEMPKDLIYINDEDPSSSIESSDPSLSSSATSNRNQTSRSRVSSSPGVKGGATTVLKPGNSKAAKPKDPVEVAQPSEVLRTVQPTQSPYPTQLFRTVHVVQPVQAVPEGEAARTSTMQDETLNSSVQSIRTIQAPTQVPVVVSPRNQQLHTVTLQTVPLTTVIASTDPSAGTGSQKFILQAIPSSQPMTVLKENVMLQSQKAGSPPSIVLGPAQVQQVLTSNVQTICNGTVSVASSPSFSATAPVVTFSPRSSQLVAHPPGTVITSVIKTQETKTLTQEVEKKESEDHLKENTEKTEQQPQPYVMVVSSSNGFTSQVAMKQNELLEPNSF
In short: as §1

[3] = molecular target: SPI1 (Homo sapiens, UniProt P17947 1-270); details: protein: recombinant; tags: N-terminal GST; dsDNA, one strand shown
In short: as §1

[4] = molecular target: SPIB (Homo sapiens, UniProt Q01892 1-262); details: protein: recombinant; tags: N-terminal GST; dsDNA, one strand shown
Sequence of SPIB (Q01892 whole entry): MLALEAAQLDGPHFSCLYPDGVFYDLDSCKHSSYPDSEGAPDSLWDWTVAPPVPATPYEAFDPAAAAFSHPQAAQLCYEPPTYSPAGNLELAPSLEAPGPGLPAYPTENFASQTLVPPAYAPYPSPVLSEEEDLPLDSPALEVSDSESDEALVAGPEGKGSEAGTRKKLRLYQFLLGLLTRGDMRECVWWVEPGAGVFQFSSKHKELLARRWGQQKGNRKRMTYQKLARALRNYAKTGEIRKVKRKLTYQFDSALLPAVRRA
In short: as §1

[5] = molecular target: HSF1 (Homo sapiens, UniProt Q00613 1-529); details: protein: recombinant; tags: N-terminal GST; chain copies: 3; dsDNA, one strand shown
Sequence of HSF1 (Q00613 whole entry): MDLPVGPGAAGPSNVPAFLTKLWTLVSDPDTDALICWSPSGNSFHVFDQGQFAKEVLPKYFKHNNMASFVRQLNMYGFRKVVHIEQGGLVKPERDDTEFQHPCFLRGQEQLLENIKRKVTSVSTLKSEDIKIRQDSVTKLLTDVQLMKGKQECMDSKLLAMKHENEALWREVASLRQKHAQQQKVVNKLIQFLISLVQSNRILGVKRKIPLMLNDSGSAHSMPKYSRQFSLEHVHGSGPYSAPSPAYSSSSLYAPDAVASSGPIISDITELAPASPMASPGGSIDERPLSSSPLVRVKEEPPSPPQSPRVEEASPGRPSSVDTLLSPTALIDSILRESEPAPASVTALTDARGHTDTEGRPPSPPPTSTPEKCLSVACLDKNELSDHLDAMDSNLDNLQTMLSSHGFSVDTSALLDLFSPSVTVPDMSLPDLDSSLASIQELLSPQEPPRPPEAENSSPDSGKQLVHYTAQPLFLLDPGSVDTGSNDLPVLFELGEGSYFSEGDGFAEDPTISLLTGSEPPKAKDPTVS
In short: as §1

[6] = molecular target: T2, SPIC (Homo sapiens, UniProt Q8N5J4 1-248); details: protein: recombinant; tags: N-terminal GST; dsDNA, one strand shown
T2 sequence: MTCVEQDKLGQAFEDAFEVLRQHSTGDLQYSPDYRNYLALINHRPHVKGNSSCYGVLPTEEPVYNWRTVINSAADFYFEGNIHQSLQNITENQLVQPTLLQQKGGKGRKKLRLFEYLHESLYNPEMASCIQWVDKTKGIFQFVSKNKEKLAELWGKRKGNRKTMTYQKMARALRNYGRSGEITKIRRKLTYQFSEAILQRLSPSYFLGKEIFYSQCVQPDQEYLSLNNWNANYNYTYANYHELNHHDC
In short: as §1

[7] = molecular target: T3, ELK4 (Homo sapiens, UniProt P28324-2 1-405); details: protein: recombinant; tags: N-terminal GST; dsDNA, one strand shown
T3 sequence: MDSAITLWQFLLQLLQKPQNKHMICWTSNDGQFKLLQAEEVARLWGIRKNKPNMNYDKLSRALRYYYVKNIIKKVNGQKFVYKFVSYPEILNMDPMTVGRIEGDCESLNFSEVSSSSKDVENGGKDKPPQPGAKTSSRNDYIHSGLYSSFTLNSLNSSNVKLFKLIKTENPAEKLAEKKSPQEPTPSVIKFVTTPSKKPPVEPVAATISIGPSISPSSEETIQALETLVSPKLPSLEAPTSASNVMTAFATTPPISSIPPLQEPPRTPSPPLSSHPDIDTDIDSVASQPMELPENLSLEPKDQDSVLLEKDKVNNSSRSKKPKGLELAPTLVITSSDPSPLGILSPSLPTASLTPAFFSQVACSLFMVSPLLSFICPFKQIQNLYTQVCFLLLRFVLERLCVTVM
In short: as §1

[8] = molecular target: T4, ELF3 (Homo sapiens, UniProt P78545 1-371); details: protein: recombinant; tags: N-terminal GST; dsDNA, one strand shown
T4 sequence: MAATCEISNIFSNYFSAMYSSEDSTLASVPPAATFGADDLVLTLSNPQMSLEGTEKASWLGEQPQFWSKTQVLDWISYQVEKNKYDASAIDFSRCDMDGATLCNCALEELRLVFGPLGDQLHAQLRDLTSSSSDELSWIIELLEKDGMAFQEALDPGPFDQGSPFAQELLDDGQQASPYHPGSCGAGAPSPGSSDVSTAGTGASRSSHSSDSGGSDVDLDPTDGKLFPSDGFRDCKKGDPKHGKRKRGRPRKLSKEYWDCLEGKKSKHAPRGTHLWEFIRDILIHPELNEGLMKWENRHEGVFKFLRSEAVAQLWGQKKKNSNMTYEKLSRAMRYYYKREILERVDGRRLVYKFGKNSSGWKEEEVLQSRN
In short: as §1

[9] = molecular target: ETV1 (Homo sapiens, UniProt P50549 1-477); details: protein: recombinant; tags: N-terminal GST; dsDNA, one strand shown
Sequence of ETV1 (P50549 whole entry): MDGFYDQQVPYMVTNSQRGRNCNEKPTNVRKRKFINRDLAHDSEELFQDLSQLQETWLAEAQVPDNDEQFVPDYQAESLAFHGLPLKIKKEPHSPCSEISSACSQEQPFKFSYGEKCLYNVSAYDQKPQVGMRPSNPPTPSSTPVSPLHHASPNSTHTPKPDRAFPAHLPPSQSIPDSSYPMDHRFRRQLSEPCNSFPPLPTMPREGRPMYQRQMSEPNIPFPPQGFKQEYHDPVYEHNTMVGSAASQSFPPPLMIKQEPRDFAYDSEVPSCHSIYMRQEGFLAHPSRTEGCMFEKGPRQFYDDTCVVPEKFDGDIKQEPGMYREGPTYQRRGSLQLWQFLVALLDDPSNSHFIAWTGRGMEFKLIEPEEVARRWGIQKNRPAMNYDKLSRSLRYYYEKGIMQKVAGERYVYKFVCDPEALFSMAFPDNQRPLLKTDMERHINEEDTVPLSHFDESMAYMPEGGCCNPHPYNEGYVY
In short: as §1

[10] = molecular target: T5, ERF (Homo sapiens, UniProt P50548 1-548); details: protein: recombinant; tags: N-terminal GST; dsDNA, one strand shown
T5 sequence: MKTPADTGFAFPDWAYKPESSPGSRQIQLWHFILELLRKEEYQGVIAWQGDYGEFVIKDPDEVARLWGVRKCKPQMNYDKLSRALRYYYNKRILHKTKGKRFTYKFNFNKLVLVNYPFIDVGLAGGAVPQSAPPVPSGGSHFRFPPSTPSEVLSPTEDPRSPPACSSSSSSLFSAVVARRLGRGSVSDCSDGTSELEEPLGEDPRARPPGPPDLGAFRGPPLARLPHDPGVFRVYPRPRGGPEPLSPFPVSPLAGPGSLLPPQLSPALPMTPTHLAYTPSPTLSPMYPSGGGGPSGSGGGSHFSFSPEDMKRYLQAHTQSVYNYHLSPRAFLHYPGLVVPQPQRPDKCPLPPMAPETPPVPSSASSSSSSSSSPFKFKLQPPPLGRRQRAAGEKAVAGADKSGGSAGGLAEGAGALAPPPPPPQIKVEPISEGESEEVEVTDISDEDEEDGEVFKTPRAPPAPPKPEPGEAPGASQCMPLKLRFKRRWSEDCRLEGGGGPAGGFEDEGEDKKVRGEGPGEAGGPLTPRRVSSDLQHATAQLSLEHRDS
In short: as §1

[11] = molecular target: T6, ETS2 (Homo sapiens, UniProt P15036 1-469); details: protein: recombinant; tags: N-terminal GST; dsDNA, one strand shown
T6 sequence: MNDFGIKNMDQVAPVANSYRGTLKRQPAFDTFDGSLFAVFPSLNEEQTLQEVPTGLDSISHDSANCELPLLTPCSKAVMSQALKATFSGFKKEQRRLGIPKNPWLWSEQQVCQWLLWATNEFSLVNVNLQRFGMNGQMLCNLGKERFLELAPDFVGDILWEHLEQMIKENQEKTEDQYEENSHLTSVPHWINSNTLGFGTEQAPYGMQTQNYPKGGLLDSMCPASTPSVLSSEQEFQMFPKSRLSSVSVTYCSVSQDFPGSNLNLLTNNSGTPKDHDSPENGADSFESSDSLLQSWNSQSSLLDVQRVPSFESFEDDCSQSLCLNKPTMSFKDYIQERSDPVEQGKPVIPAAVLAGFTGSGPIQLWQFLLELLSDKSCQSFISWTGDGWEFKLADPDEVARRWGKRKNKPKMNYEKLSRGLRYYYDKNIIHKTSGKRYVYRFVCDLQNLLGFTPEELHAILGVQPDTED
In short: as §1

[12] = molecular target: T7, ETV3 (Homo sapiens, UniProt P41162-2 1-143); details: protein: recombinant; tags: N-terminal GST; dsDNA, one strand shown
T7 sequence: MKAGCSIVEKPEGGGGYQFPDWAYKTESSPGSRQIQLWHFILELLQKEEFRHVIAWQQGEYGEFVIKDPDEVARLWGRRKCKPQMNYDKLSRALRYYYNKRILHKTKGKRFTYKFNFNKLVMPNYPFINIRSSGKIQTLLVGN
In short: as §1

[13] = molecular target: ELF4 (Homo sapiens, UniProt Q99607 1-663); details: protein: recombinant; tags: N-terminal GST; dsDNA, one strand shown
Sequence of ELF4 (Q99607 whole entry): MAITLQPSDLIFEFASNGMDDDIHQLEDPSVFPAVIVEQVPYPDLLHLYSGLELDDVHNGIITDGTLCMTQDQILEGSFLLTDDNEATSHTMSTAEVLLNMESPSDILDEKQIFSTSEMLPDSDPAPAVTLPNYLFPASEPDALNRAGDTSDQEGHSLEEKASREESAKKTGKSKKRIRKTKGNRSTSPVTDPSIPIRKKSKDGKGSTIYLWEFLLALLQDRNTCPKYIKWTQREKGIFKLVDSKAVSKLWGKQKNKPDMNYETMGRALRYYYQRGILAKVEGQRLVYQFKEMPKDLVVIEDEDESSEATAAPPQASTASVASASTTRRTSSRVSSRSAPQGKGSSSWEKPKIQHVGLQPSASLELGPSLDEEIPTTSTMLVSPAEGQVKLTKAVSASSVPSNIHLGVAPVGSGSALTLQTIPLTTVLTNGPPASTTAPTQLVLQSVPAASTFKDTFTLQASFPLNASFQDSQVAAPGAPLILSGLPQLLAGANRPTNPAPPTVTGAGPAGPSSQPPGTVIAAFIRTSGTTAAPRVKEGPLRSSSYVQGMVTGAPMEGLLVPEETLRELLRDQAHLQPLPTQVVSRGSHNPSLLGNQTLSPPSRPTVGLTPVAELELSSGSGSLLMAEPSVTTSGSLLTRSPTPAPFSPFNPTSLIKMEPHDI
In short: as §1

[14] = molecular target: T8, ETV3L (Homo sapiens, UniProt Q6ZN32 1-361); details: protein: recombinant; tags: N-terminal GST; dsDNA, one strand shown
T8 sequence: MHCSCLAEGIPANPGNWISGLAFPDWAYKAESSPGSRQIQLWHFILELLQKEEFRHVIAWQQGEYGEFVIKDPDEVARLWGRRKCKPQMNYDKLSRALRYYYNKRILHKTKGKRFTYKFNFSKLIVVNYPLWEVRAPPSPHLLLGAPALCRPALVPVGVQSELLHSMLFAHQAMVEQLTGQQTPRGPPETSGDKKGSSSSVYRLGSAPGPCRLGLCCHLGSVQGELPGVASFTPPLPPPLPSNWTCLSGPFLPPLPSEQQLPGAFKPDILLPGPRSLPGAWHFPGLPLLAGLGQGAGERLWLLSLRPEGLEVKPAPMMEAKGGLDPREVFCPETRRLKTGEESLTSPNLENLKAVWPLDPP
In short: as §1

Row | Sequence | binding signal [1] | binding signal [2] | binding signal [3] | binding signal [4] | binding signal [5] | binding signal [6] | binding signal [7] | binding signal [8] | binding signal [9] | binding signal [10] | binding signal [11] | binding signal [12] | binding signal [13] | binding signal [14]
1 | CCCTAG | 1.04 fold enrichment (6-mer frequency, TF over GST control) | 1.06 fold enrichment (6-mer frequency, TF over GST control) | 1 fold enrichment (6-mer frequency, TF over GST control) | 1.05 fold enrichment (6-mer frequency, TF over GST control) | 1.15 fold enrichment (6-mer frequency, TF over GST control) | 1.18 fold enrichment (6-mer frequency, TF over GST control) | 1.01 fold enrichment (6-mer frequency, TF over GST control) | 1.13 fold enrichment (6-mer frequency, TF over GST control) | 1.01 fold enrichment (6-mer frequency, TF over GST control) | 1.04 fold enrichment (6-mer frequency, TF over GST control) | 1.03 fold enrichment (6-mer frequency, TF over GST control) | 1.04 fold enrichment (6-mer frequency, TF over GST control) | – | –
2 | TGAAAG | – | 1.05 fold enrichment (6-mer frequency, TF over GST control) | 1.05 fold enrichment (6-mer frequency, TF over GST control) | 1.04 fold enrichment (6-mer frequency, TF over GST control) | 1.08 fold enrichment (6-mer frequency, TF over GST control) | 1.01 fold enrichment (6-mer frequency, TF over GST control) | 1.06 fold enrichment (6-mer frequency, TF over GST control) | – | – | – | 1.01 fold enrichment (6-mer frequency, TF over GST control) | – | 1.01 fold enrichment (6-mer frequency, TF over GST control) | 1.04 fold enrichment (6-mer frequency, TF over GST control)

— paper PMC7862700, “An all-to-all approach to the identification of sequence-specific readers for epigenetic DNA modifications on cytosine”
